Measured values published in publication PMC4336329 (PLoS ONE, 2015).
Screen size: about 310,000 compounds; about 14,000 (4.5%) showed an effect of 50% or more. Effects have a minus sign here. The list comes from a sample in which strong results are over-represented; it also holds similar structures and randomly drawn compounds.

target: human ether-à-go-go-related gene (hERG) potassium channel (human, UniProt Q12809); test: primary screen, population patch clamp on CHO cells stably expressing hERG; higher = less effect of the substance
Sequence (Q12809 whole entry, looked up): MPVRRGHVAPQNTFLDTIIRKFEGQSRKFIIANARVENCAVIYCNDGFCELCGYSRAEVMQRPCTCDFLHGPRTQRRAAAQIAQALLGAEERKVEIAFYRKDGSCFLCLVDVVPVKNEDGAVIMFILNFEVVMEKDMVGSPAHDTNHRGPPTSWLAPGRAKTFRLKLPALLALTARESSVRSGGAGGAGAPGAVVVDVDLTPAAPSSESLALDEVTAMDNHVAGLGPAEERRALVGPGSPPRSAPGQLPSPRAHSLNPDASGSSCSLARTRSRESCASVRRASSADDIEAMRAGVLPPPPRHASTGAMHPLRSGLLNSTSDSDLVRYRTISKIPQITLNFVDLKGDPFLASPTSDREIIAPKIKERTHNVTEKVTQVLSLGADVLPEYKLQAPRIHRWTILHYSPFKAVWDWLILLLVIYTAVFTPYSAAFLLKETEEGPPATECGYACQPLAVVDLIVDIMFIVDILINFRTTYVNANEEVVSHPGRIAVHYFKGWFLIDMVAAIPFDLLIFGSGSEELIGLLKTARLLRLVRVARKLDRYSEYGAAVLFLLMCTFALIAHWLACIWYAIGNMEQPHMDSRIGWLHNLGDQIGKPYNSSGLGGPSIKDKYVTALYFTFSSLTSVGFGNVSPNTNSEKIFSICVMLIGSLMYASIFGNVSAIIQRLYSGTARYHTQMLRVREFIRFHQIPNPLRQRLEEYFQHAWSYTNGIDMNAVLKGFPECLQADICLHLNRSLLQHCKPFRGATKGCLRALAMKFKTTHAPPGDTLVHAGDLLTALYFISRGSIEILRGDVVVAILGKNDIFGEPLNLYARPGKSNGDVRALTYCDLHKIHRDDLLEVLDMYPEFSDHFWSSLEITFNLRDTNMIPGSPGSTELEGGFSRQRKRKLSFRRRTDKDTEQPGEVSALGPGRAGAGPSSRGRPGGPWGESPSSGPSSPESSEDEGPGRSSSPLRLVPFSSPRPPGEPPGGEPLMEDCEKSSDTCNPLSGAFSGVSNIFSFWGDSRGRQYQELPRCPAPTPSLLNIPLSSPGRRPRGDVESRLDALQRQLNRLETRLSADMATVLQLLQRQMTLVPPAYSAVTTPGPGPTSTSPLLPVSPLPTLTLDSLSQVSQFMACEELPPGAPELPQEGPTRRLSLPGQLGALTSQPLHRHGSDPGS
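Further: peak tail current of the secondary pulse compared with the same well before compound.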

SMILES	hERG current change (%, negative = inhibition) at 10uM [%]
COc1ccc(C2=NOC(Cn3nc(C(=O)NCc4cccs4)cc3-c3ccccc3)C2)cc1 (stereo not drawn)	-51.3
CC(C)N1CCc2c(sc(NC(=O)Cc3ccccc3)c2C(N)=O)C1.Cl	-11.5
Cc1ccc([N+](=O)[O-])cc1NC(=O)/C=C/C(=O)O	-2.79
Cc1ccc(C(=O)N/C(=C/c2cccs2)C(=O)NCCCn2ccnc2)cc1	-71.9
Cc1ccc(S(=O)(=O)N2CCCCC2)cc1NC(=O)CCc1nc2ccccc2c(=O)[nH]1	-24.3
CC(Sc1nnc(-c2cccs2)n1-c1ccccc1)C(=O)NCc1ccc2c(c1)OCO2 (stereo not drawn)	-74.8
Cc1cccc(NS(=O)(=O)c2ccc3[nH]c(=O)[nH]c3c2)c1C	13.7
COc1ccc(-c2nc(C#N)c(N3CCC(C(N)=O)CC3)o2)cc1	-15.6
CCC1C(=O)NCCN1C(=O)CCc1nnc(CCc2ccc(OC)cc2)o1 (stereo not drawn)	21.9
COc1ccc(CN2CCCC(C(=O)Nc3cccc(-n4cccn4)c3)C2)cc1 (stereo not drawn)	-58.9
NC(=O)c1nsc(C(=O)N(c2ccc(F)cc2)C(C(=O)NC2CCCC2)c2ccncc2)c1N (stereo not drawn)	-0.193
NC(=O)NC(=O)COC(=O)CNS(=O)(=O)c1ccc(F)c(F)c1F	13.3
Cc1cccc(C(=O)NCC2CCN(C(=O)c3cccc(C)c3)CC2)c1	-51.2
COc1ccc(NC(=O)CCN2C(=O)c3ccncc3C2=O)cc1OC	-7.46
CCCCn1c(CN2CCN(c3cccc(Cl)c3)CC2)nc2c1c(=O)[nH]c(=O)n2C	5.59
COc1cc(C(=O)Nc2ccccc2N2CCOCC2)ccc1OCc1c(C)noc1C	-28.8
COc1ccc(C(NC(=O)CNC(C)=O)C(=O)Nc2ccc(C(C)C)cc2)cc1 (stereo not drawn)	-5.76
Cc1ccc(CSc2nnc(-c3cccnc3)n2N)cc1	18
CCc1ccccc1NC(=O)CC1SCCNC1=O (stereo not drawn)	26.3
Cc1cc(NCc2ccccn2)n2nc(C)c(-c3ccc(Cl)cc3)c2n1	14.2
CCn1cc(/C=C(/C#N)S(=O)(=O)c2ccccc2)cn1	-8.15
CC(C)(C)NC(=O)C(c1cccs1)N(Cc1ccco1)C(=O)c1csnn1 (stereo not drawn)	-1.46
CCCOC(=O)c1ccc(O)cc1	16.5
Cc1ccc(S(=O)(=O)N(C)CC(=O)NCCCn2ccnc2)cc1	9.92
O=C(O)c1ccn[nH]1	-0.906
O=C(Nc1cccn(Cc2ccc(F)cc2)c1=O)NC1CCCCC1	-36.2
CC1CCN(CCOc2ccc(Cl)c(Cl)c2)CC1	-46.3

SMILES	hERG current change (%, negative = inhibition) at 10uM [%]
O=c1c2ccccc2nc2c3ccccc3c(NCc3cccnc3)nn12	-25.5
COc1ccc(CN2CCOCCOCCOCC2)cc1	-58.3
O=[N+]([O-])c1ccc(CN2CCCCCC2)cc1	-32.8
CCOC(=O)C1(CCCc2ccccc2)CCN(C(=O)c2cc(C)nn2CC)CC1	-57.8
CCOCCCNC(=O)C(C)NS(=O)(=O)c1ccc(C)cc1 (stereo not drawn)	4.29
COc1ccccc1OCc1cc(C(=O)N2CCN(C)C(c3ccccc3)C2)no1 (stereo not drawn)	-61.1
CN(c1ccc(OCC(=O)N2CCCCC2)cc1)S(=O)(=O)c1cccs1	-11.2
CCOc1ccccc1/C=N/NC(=O)c1nnn(-c2nonc2N)c1CN1CCC(C)CC1	9.08
Cn1c(CSCc2ccc(F)cc2)nnc1SCC(=O)Nc1cccc(C(=O)O)c1	9.71
O=C(CSc1nc2c(c(C(F)(F)F)n1)CCc1ccccc1-2)NCc1ccco1	2.99
c1ccc(Sc2ncccn2)nc1	12.2
COc1ccccc1NC(=S)N1C2CCC1CC(NC(=O)NC13CC4CC(CC(C4)C1)C3)C2 (stereo not drawn)	-2.49
Cc1nc(NCc2ccccc2)c2cc[nH]c2n1	21
CC(NC(=O)OCc1ccccc1)c1ccccc1 (stereo not drawn)	-22.9
COc1ccc(-n2c(CN3CCN(Cc4ccccc4)CC3)nc3ccc([N+](=O)[O-])cc3c2=O)c(OC)c1	-51.1
O=C(CN1C(=O)S/C(=C\c2cccs2)C1=O)Nc1ccc(O)cc1C(=O)O	8.88
O=C(Nc1ccc(Cl)cc1)c1cc(S(=O)(=O)N2CCOCC2)cs1	-51.2
COc1ccc2c(COC(=O)CC3Sc4ccccc4NC3=O)cc(=O)oc2c1 (stereo not drawn)	-44.1
CC(C)C(=O)NNC(=O)c1c(O)c2ccccc2[nH]c1=O	10.3
COc1ccc(C2C(C(=O)N3CCC4(CC3)OCCO4)CC(=O)N2c2ccc(OC)cc2)cc1 (stereo not drawn)	-6.88
CCCOc1ccc(NC(=O)CC2C(=O)N(CC)C(=S)N2CCNC(C)=O)cc1 (stereo not drawn)	-11.5
CCN1CCN(C(=S)c2ccc(O)cc2)CC1	11
CN(Cc1c(F)cccc1Cl)C(=O)c1cccc(S(=O)(=O)NCc2ccccc2)c1	-28
Cc1c(C(=O)NCCCN2CCOCC2)sc2nc(-c3ccc(F)cc3)cn12	-60.9
O=C(Nc1ccccc1)c1ccc(-c2ccc([N+](=O)[O-])cc2)o1	4.73
CC1CN(CC(=O)NC(C)c2ccccc2)CC(C)O1 (stereo not drawn)	9.23
COc1ccccc1C(=O)Nc1ccnn1C1CCN(Cc2ccn[nH]2)CC1	-36.1
